Reference: PubChem BioAssay (NCATS)
Several values for one entry are separate records, joined by “and”; a condition that tells them apart may be missing. Identical values can stand only once. Results filed as inconclusive are left out. Activity calls are given as the source filed them. Calls come from the whole dose curve; as a rule, active = well fitted curve in the direction sought with a large enough effect; inconclusive = small, poorly fitted or top-dose-only effect, or another doubt; inactive = no such curve, though single readings can be large; an effect the other way counts as inactive or inconclusive.

Key:
CRL-7250 [1] = test: Cytotoxic Profiling of Annotated Libraries Using Quantitative High-Throughput Screening (AID 1296008); conditions: Five cell lines viability, CellTiter-Glo ATP luminescence, 48-72 h; max response: stronger effect = lower value; note: nearly all actives have a fitted effect of over 60% in size
Outline: (§1)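 Cells exposed to compounds for 48 or 72 hr at 37 degrees Celsius. Viability read as ATP-coupled luminescence with CellTiter-Glo after 10 min at room temperature.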

HEK293 = test: as above; conditions: Five cell lines viability, CellTiter-Glo ATP luminescence, 48-72 h; max response: stronger effect = lower value
Outline: as §1

HaCat [2] = test: as above; conditions: Five cell lines viability, CellTiter-Glo ATP luminescence, 48-72 h; max response: stronger effect = lower value
Outline: as §1

KB-3-1 = test: as above; conditions: Five cell lines viability, CellTiter-Glo ATP luminescence, 48-72 h; max response: stronger effect = lower value
Outline: as §1

NIH3T3 [3] = test: as above; conditions: Five cell lines viability, CellTiter-Glo ATP luminescence, 48-72 h; max response: stronger effect = lower value
Outline: as §1

CRL-7250 [4] = test: qHTS assay to identify novel small-molecules to repurpose for Merkel cell carcinoma treatment (AID 1296009); conditions: MCC and control cell lines, CellTiter-Glo viability, 72 h; at 44.8 µM (top of the series) unless noted; note: nearly all actives have a fitted effect of over 60% in size
Outline: (§2)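 Dose-response viability screen; 72 hr exposure at 37 degree celsius; CellTiter-Glo added, 10 min room temperature, luminescence read; RLUs scaled between no-cell and DMSO wells.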

HACAT [5] = test: as above; conditions: MCC and control cell lines, CellTiter-Glo viability, 72 h; at 44.8 µM (top of the series) unless noted
Outline: as §2

MCC-13 = test: as above; conditions: MCC and control cell lines, CellTiter-Glo viability, 72 h; series mostly up to 46 µM
Outline: as §2

MCC-26 = test: as above; conditions: MCC and control cell lines, CellTiter-Glo viability, 72 h; series mostly up to 46 µM
Outline: as §2

MKL-1 = test: as above; conditions: MCC and control cell lines, CellTiter-Glo viability, 72 h; series mostly up to 46 µM
Outline: as §2

MKL-2 = test: as above; conditions: MCC and control cell lines, CellTiter-Glo viability, 72 h; series mostly up to 46 µM
Outline: as §2

NIH3T3 [6] = test: as above; conditions: MCC and control cell lines, CellTiter-Glo viability, 72 h; at 44.8 µM (top of the series) unless noted
Outline: as §2

UISO = test: as above; conditions: MCC and control cell lines, CellTiter-Glo viability, 72 h; series mostly up to 46 µM
Outline: as §2

WaGa = test: as above; conditions: MCC and control cell lines, CellTiter-Glo viability, 72 h; series mostly up to 46 µM
Outline: as §2

C33A = test: Primary qHTS to identify gynecologic anti-cancer compounds using libraries of approved drugs and bioactive compounds (AID 1345084); conditions: Gynecologic cancer cell panel viability, ATPlite luminescence, 48 h; series mostly up to 57.5 µM; note: nearly all actives have a fitted effect of over 55% in size
Outline: (§3)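 Luminescence from the ATPlite ATP-monitoring reagent indicates viable cell number; lower signal means cytotoxicity. Cells received compound 16 h after seeding and were exposed for 48 h across five concentrations.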

CAOV3 = test: as above; conditions: Gynecologic cancer cell panel viability, ATPlite luminescence, 48 h; series mostly up to 57.5 µM
Outline: as §3

CASKI = test: as above; conditions: Gynecologic cancer cell panel viability, ATPlite luminescence, 48 h; series mostly up to 57.5 µM
Outline: as §3

Es-2 = test: as above; conditions: Gynecologic cancer cell panel viability, ATPlite luminescence, 48 h; series mostly up to 57.5 µM
Outline: as §3

HeLa = test: as above; conditions: Gynecologic cancer cell panel viability, ATPlite luminescence, 48 h; series mostly up to 57.5 µM
Outline: as §3

HEK293T = test: qHTS assay to identify novel small-molecules to repurpose for Merkel cell carcinoma treatment (AID 1296009); conditions: MCC and control cell lines, CellTiter-Glo viability, 72 h; at 44.8 µM (top of the series); note: nearly all actives have a fitted effect of over 60% in size
Outline: as §2
% is set by controls: 0 for no effect and ±100 for the full control effect.

CN1C(=O)CN=C(c2ccccc2)c2cc([N+](=O)[O-])ccc21
inactive: outcome (CRL-7250 [1]) | max response (HEK293) -10% | outcome (HaCat [2]) | max response (KB-3-1) 9.64% | outcome (NIH3T3 [3]) | outcome (CRL-7250 [4]) | outcome (HACAT [5]) | Potency (MCC-13) | Potency (MCC-26) | Potency (MKL-1) | Potency (MKL-2) | outcome (NIH3T3 [6]) | Potency (UISO) | Potency (WaGa) | Potency (C33A) | Potency (CAOV3) | Potency (CASKI) | Potency (Es-2) | Potency (HeLa)

COc1ccc(CN2CCNCC2)c(OC)c1OC
inactive: max response (CRL-7250 [1]) 0.0195% | max response (HEK293) -9.25% | outcome (HaCat [2]) | max response (KB-3-1) 5.8% | max response (NIH3T3 [3]) 1.76% | outcome (HACAT [5]) | Potency (MCC-13) | Potency (MCC-26) | Potency (MKL-1) | Potency (MKL-2) | Potency (UISO) | Potency (WaGa) | Potency (C33A) | Potency (CASKI) | Potency (Es-2) | Potency (HeLa)

CCCC[N+]1(C)[C@@H]2CC(OC(=O)[C@H](CO)c3ccccc3)C[C@H]1[C@@H]1O[C@@H]12 (stereo partly drawn)
inactive: max response (CRL-7250 [1]) -24.5% | outcome (CRL-7250 [1]) | outcome (HEK293) | max response (HaCat [2]) -9.09% | outcome (HaCat [2]) | max response (KB-3-1) 6.44% and 1.1% | max response (NIH3T3 [3]) 4.56% and 3.97% | outcome (HACAT [5]) | outcome (HEK293T) | Potency (MCC-13) | Potency (MCC-26) | Potency (MKL-1) | Potency (MKL-2) | Potency (UISO) | Potency (WaGa) | Potency (C33A) | Potency (CASKI) | Potency (Es-2) | Potency (HeLa)

CCOC(=O)NC(O)C(Cl)(Cl)Cl (stereo not drawn)
inactive: max response (CRL-7250 [1]) 0.547% | max response (HEK293) -1.01% | outcome (HaCat [2]) | max response (KB-3-1) 11.7% | max response (NIH3T3 [3]) 0.136% | outcome (HACAT [5]) | Potency (MCC-13) | Potency (MCC-26) | Potency (MKL-1) | Potency (MKL-2) | Potency (UISO) | Potency (WaGa) | Potency (C33A) | Potency (CAOV3) | Potency (CASKI) | Potency (Es-2) | Potency (HeLa)

C[C@H]1CNCCc2ccc(Cl)cc21
inactive: outcome (CRL-7250 [1]) | outcome (HEK293) | max response (HaCat [2]) 2.82% | max response (KB-3-1) -14.3% | outcome (NIH3T3 [3]) | outcome (CRL-7250 [4]) | outcome (HEK293T) | Potency (MCC-13) | Potency (MCC-26) | Potency (MKL-1) | Potency (MKL-2) | outcome (NIH3T3 [6]) | Potency (UISO) | Potency (WaGa) | Potency (C33A) | Potency (CAOV3) | Potency (CASKI) | Potency (Es-2) | Potency (HeLa)

NC(=O)OCCCc1ccccc1
inactive: outcome (CRL-7250 [1]) | max response (HEK293) 3.07% | outcome (HaCat [2]) | max response (KB-3-1) -19.1% | outcome (NIH3T3 [3]) | outcome (CRL-7250 [4]) | outcome (HACAT [5]) | Potency (MCC-13) | Potency (MCC-26) | Potency (MKL-1) | Potency (MKL-2) | outcome (NIH3T3 [6]) | Potency (UISO) | Potency (WaGa) | Potency (C33A) | Potency (CASKI) | Potency (Es-2) | Potency (HeLa)
